Rows were chosen to be rich in hits. Some 20% of all compounds tested hit in one or more screens of this group.
Cycloheximide cs = counter-screen for Shiga toxin inhibitors: cycloheximide protein synthesis inhibition. 300,000 compounds, 12% hits. cell reporter, cycloheximide protein synthesis inhibition counterscreen. max response, %; in the data active means max response mostly above about 13%, no sharp cut-off; inactive means mostly below about 14%; further: read at 38.3 µM for the half of the compounds with a filed dose
Pf growth 48h = inhibits P. falciparum growth in the first generation, 48 h | P. falciparum luciferase growth in erythrocytes, 48 h | 310,000 compounds, 5.9% hits | Potency, µM (series often up to 28.7 µM), actives largely listed as inhibitors
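Parasite viability was followed by luminescence of a genomically integrated firefly luciferase. Cultures held 0.1% parasitemia at 2% hematocrit (final), incubated under 5% CO2 at 37 C.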
Pf growth 96h = inhibits malaria parasite growth, 96 h. P. falciparum luciferase reporter growth, 96 h. Potency, µM (doses to about 28.7 µM), hits mostly inhibitors. 320,000 compounds, 6.9% hits. AID 504834
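Parasite growth measured via integrated firefly luciferase reporter in P. falciparum. Infected erythrocytes at 2% hematocrit, 0.05% parasitemia final were treated 96 hours at 37 C under 5% CO2, and luminescence was read.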
HCMV inh = human cytomegalovirus inhibition | activity change, negative = inhibition, % at 57.5 µM | HFF cells, HCMV-luciferase reporter, 72 h; active compounds read low | AID 1259415 | 410,000 compounds, 4.5% hits; in the data active means activity change below about -60%; inconclusive means no clear call, values can overlap the other calls; inactive means above about -39%
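Luciferase read-out from HCMV-luciferase-infected HFFs (MOI 1 PFU/cell) 72 h post infection at 37C; compounds added after 16 h cell attachment; activity normalized between buffer-only basal and Salinomycin (10uM) inhibitor controls.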
Shiga toxin inh = Shiga toxin inhibition. Vero cells, Shiga toxin protein synthesis inhibition reporter. 290,000 compounds, 9.2% hits. inhibition, % at 38.7 µM. AID 2315; in the data active means inhibition mostly above about 28%, no sharp cut-off; inactive means mostly below about 43%
A number is an active result; - = inactive; ? = inconclusive; . = not tested or not shown; [ ] = remark or other dose. Unless noted, the call rests on the fitted dose curve; in most records, active means well fitted inhibition curve with a large enough effect; inconclusive means small, poorly fitted or top-dose-only effect, or another doubt; inactive means no such curve, though single readings can be large or run the other way.

SMILES	Cycloheximide cs	Pf growth 48h	Pf growth 96h	HCMV inh	Shiga toxin inh
C/C(=N\NC(=O)c1nnn(-c2nonc2N)c1-c1ccc2c(c1)OCO2)c1cccs1	-	?	12µM	?	-
C=C1C(=O)O[C@@H]2C[C@@H](C)[C@H]3C=CC(=O)[C@]3(O)C[C@@H]12	14.3	?	?	?	-
COCC(C)n1c(C)cc(C(=O)COC(=O)c2c(NC(C)=O)sc(C)c2C)c1C (centres undefined)	-	-	-	-	-
O=[N+]([O-])c1ccc(NN=C(c2ccccc2)c2ccccc2)nc1	.	.	.	-	.
C#Cc1cccc(C(=O)N(Cc2cccnc2)CC2CCCN(C3CCCCC3)C2)c1 (centres undefined)	.	.	.	-63.0	.
CCc1cc(=O)oc2cc(C)cc(OC(C)C(=O)NCc3ccccn3)c12 (centres undefined)	-	3.7µM	2.1µM	-	-
CCOc1ccccc1N1CCN(C2=C(NS(=O)(=O)c3cccs3)C(=O)c3ccccc3C2=O)CC1	-	10.4µM	.	-	-
O=C(Nc1ccc(-c2nc3ccccc3[nH]2)cc1)c1ccc(N2C(=O)CCC2=O)cc1	-	-	-	-	-
CC1(C)Oc2ccc(/C=C/C(=O)N3CCOCC3)c(O)c2C(N2CCOCC2)C1O (centres undefined)	-	-	-	.	-
Cc1ccccc1-c1nc(CN(Cc2c(C)nn(C)c2C)C2CC2)c(C)o1	-	12µM	-	?	-
COc1cc(C(C(=O)NC2CCCC2)N(C(=O)c2snc(C(N)=O)c2N)c2ccccc2)cc(OC)c1OC (centres undefined)	-	?	8.3µM	-	-
CCOC(=O)c1c(C)[nH]c(C)c1S(=O)(=O)N1CCC(C(=O)Nc2ccc(OC)c(OC)c2)CC1	.	.	.	-	.
COC(CNC(=O)c1ccc(CS(=O)(=O)c2ccc(C)cc2)o1)OC	-	-[0.00184 µM]	2.6µM	-	-
CN(c1ccc(O)cc1)S(=O)(=O)c1ccc2ccccc2c1	24	-	-	-	77
CCOC(=O)c1ccc(NC(=O)C(=O)NCc2ccccn2)cc1	-	-	-	-	-
Cc1ccc(-c2ccc(C(=O)Nc3ccccc3)o2)c2ccccc12	36	-	?	-	67
O=C1CCCN1c1ccc(Br)cc1	-	-	.	-	-
Cc1nn(Cc2ccccc2Cl)c(C)c1NC(=O)c1noc2c1CCCCC2	21	-	-	?	-
Cc1nc2nc(-c3ccc(Cl)cc3Cl)nn2c(C)c1CCC(=O)Nc1ccc(F)cc1	.	.	.	-	.
CCCCN1C(=O)Cc2c1nc(N)c1c(N)nc(N(CCC)CCC)c(C#N)c21	-	4.65µM	4.15µM	-	-
O=c1ccc2cc(S(=O)(=O)NCc3ccc(Cl)cc3)ccc2[nH]1	.	.	.	-	.
O=[N+]([O-])c1ccc(N(CC(O)CN2CCCCC2)S(=O)(=O)c2ccccc2)cc1 (centres undefined)	-	-	-	-64	-
CC(C)c1ccc(C(=O)NC2=NCCS2)cc1	53.4	-	-	-	63.3
CCOC(=O)C1CCN(C(=O)c2ccc(NC(=O)C3CCCO3)cc2)CC1 (centres undefined)	-	-	-	-	-
CCC(C)NCC(=O)Nc1ccc(-c2nc3cc(NC(=O)CNC(C)CC)ccc3o2)cc1 (centres undefined)	-	?	-	-84.2	-
SMILES	Cycloheximide cs	Pf growth 48h	Pf growth 96h	HCMV inh	Shiga toxin inh
Cc1cccc(-n2c(=O)c3c(c4cc(C)ccc4n3C)n(CC(=O)NCC3CCCO3)c2=O)c1 (centres undefined)	.	.	.	-105.9	.
O=C(NCc1ccc2c(c1)CCN2C(=O)c1ccncc1)c1cccc(Cl)c1	.	.	.	-	.
OC[C@@H]1CCCN1Cc1nc(-c2cccs2)no1	19	-	?	-	51
Cc1ccc(-c2nc(SC(C)C(=O)NC3CC3)n[nH]2)cc1 (centres undefined)	.	.	.	-	.
COc1ccc(NS(=O)(=O)c2c(C)n(C)c(=O)n(C)c2=O)cc1OC	-	.	-	-	-
O=C(NCc1ccccc1)C1=C[C@H](c2ccccc2)C[C@H](OCc2ccc(CO)cc2)O1	.	.	.	-90.7	.
O=C(/C=C/c1ccc2c(c1)OCO2)N1CCOCC1	26.3	-	-	-	66.8
O=C(CN1C(=O)NC2(CCCC2)C1=O)OCc1ccc(Cl)c(Cl)c1	.	-	-	-	.
CC(=O)NCCC(=O)Nc1nc(-c2c[nH]c3ccccc23)cs1	-	-	-	-	-
CCn1nnnc1NCc1c(OC)ccc2ccccc12	-	-	?	-	-
C/C(=N\NC(=O)c1ccccc1F)c1cccc(NC(=O)c2ccccc2)c1	24.3	-	-	-	52.0
CCCCOC(=O)Nc1nc(C)c(C(=O)OCC)s1	-	.	1.47µM	?	-
Cc1ccccc1NC(=O)N1CCN(c2ncccn2)CC1	-	-	2.3µM	-	-
O=C(Nc1cc(Cl)ncn1)c1ccccc1	.	.	.	-	.
O=C(CNC(=O)c1ccccc1Br)N/N=C/c1cccs1	-	-	-	-	-
COc1ccccc1CNC(=O)CCN=C1NS(=O)(=O)c2ccccc21	.	?	?	-	.
O=C(Nc1nccs1)c1ccc(-c2ccccc2Cl)o1	44	?	-	-	76
Cc1cccc(C(=O)NC(C(=O)Nc2ccccc2N2CCOCC2)C(C)C)c1 (centres undefined)	-	?	?	-	-
Cc1cccc(NS(=O)(=O)c2ccccc2)n1	-	-	-	-	-
C/C=C(/C)C(=O)O[C@@H]1[C@H](OC(=O)C=C(C)C)c2c(ccc3ccc(=O)oc23)OC1(C)C	-	?	?	-	-
CC(C)(C)C1CCC(OCC(O)CN2CCN(c3ccccn3)CC2)CC1 (centres undefined)	-	-	-	-69	-
Cc1oc2ccc(O)c(CN3CCOCC3)c2c1C(=O)c1ccc(Cl)cc1	-	?	?	-	-
CC1(C)OC2CC3C4CC(F)C5=CC(=O)C=CC5(C)C4(F)C(O)CC3(C)C2(C(=O)CO)O1 (centres undefined)	-	?	5.9µM	-	-
C[C@@H]1CN([C@H](C)CO)C(=O)c2cc(NC(=O)Nc3ccc(F)cc3)ccc2O[C@@H](C)CCCCO[C@H]1CN(C)S(=O)(=O)c1cccs1	.	.	.	-	.
CCc1cc2cc(C(=O)N3CCN(Cc4ccccc4)CC3)sc2s1	22	-	-	-	49
COc1ccccc1NC(=O)CN1CCN(CC(=O)Nc2ccc(F)cc2F)CC1	32.2	-	4.15µM	?	92.1
